Test results published in PubChem BioAssay (EPA / NIEHS).
Values joined by “and” are separate entries in the source; they are usually repeats but may differ in a detail not shown here. Identical values can stand only once. Records with an inconclusive call do not appear. A structure can be active in one record and inactive in another. Active and inactive are the calls of the source. The calls were made as follows, unless noted: active = hit-call score of the fitted dose curve at least 0.9, where 1 is the maximum; inactive = score below 0.9.

Assays:
[1] = CCTE_Shafer_MEA_acute_cross_correlation_area: CCTE's Neural Acute Assay for Area of Cross Correlation, Shafer Lab (AID 2284024);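 also: area under pooled inter-electrode spike cross-correlation near zero lag as percent change from own baseline; curves fitted for loss of cross-correlation area so actives lower synchrony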
Summary of the method: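 Rat cortical cultures, DIV 13/15, MEA; spikes detected at 8x rms noise (300-5000 Hz band-pass). Compound 0.03-40 uM, ≥3 wells each. Readout: % change in pooled inter-electrode cross-correlation area vs own baseline; DMSO negative control.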

[2] = CCTE_Shafer_MEA_acute_LDH: CCTE's Lactate Dehydrogenase Assay for Cytotoxicity in the Neural Acute Assay, Shafer Lab (AID 2284086; active = hit-call score of the fitted dose curve at least 0.9, where 1 is the maximum;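 also: active means LDH release rises above DMSO vehicle level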)
Summary of the method: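 Released lactate dehydrogenase, read at 490 nm, indicated cytotoxicity after acute 40-min compound treatment of rat cortical neuron networks grown on 48-well MEA plates.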

[3] = read-out: Monokine induced gamma interferon (MIG), CXCL9 (gene 4283); test: BSK_KF3CT_MIG: BioMAP Diversity Plus: KF3CT Assay for Monokine induced gamma interferon (MIG) Biomarker Activity (AID 2284248); conditions: primary human keratinocytes with fibroblasts
Summary of the method: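 ELISA read-out of MIG after 24 h chemical exposure of human skin primary co-culture (keratinocytes, foreskin fibroblasts). Gain of signal relative to DMSO negative control was analysed.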

[4] = read-out: Interferon-inducible T-cell alpha chemoattractant (ITAC), CXCL11 (gene 6373); test: BSK_hDFCGF_ITAC: BioMAP Diversity Plus: hDFCGF Assay for Interferon-inducible T-cell alpha chemoattractant (ITAC) Biomarker Activity (AID 2284251); conditions: primary human foreskin fibroblasts
Summary of the method: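 Fibroblasts (human foreskin, primary) are treated with chemical, cultured 24 h, then assayed for I-TAC by ELISA. Overt toxicity is checked in parallel cultures by sulforhodamine B staining of total protein at the same time point.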

[5] = read-out: Plasminogen activator inhibitor-1 (PAI1), SERPINE1 (gene 5054); test: BSK_KF3CT_PAI1: BioMAP Diversity Plus: KF3CT Assay for Plasminogen activator inhibitor-1 (PAI1) Biomarker Activity (AID 2284252); conditions: primary human keratinocytes with fibroblasts
Summary of the method: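 Signal is PAI-1 detected by ELISA in a human skin-derived keratinocyte/fibroblast co-culture, 24 h after dosing; DMSO served as negative control and baseline.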

[6] = read-out: Interleukin-8 (IL8), CXCL8 (gene 3576); test: BSK_KF3CT_IL8: BioMAP Diversity Plus: KF3CT Assay for Interleukin-8 (IL8) Biomarker Activity (AID 2284254); conditions: primary human keratinocytes with fibroblasts
Summary of the method: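 IL-8 read-out: ELISA, 24 h post-dose, human skin primary co-culture (keratinocytes + foreskin fibroblasts). DMSO = baseline; positive-direction fit.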

[7] = read-out: Intercellular Adhesion Molecule 1 (ICAM1), ICAM1 (gene 3383); test: BSK_BE3C_ICAM1: BioMAP Diversity Plus: BE3C Assay for Intercellular Adhesion Molecule 1 (ICAM1) Biomarker Activity (AID 2284278); conditions: primary human bronchial epithelial cells;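 also: cell-surface ICAM-1 protein level quantified by ELISA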
Summary of the method: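 Measured by ELISA: ICAM-1 expressed by primary human bronchial epithelial cells 24 h after compound treatment, with upward-direction fitting versus DMSO vehicle.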

[8] = read-out: Interleukin-8 (IL8), CXCL8 (gene 3576); test: BSK_BE3C_IL8: BioMAP Diversity Plus: BE3C Assay for Interleukin-8 (IL8) Biomarker Activity (AID 2284280); conditions: primary human bronchial epithelial cells
Summary of the method: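 IL-8 signal gain, normalised to DMSO vehicle, was scored after a 24 h chemical exposure of primary human bronchial epithelial cells, with detection by ELISA.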

[9] = read-out: Epidermal growth factor receptor (EGFR), EGFR (gene 1956); test: BSK_BE3C_EGFR: BioMAP Diversity Plus: BE3C Assay for Epidermal growth factor receptor (EGFR) Biomarker Activity (AID 2284281); conditions: primary human bronchial epithelial cells
Summary of the method: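 Compound is added to human bronchial epithelial cells, cells incubate 24 h, then EGFR is detected by ELISA. Values reflect positive-direction fitting relative to DMSO.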

KRT18 (gene 3875) = test: BSK_BE3C_Keratin818: BioMAP Diversity Plus: BE3C Assay for Keratin 818 Biomarker Activity (AID 2284282); conditions: primary human bronchial epithelial cells
Summary of the method: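 BE3C: human bronchial epithelial primary cells, 24 h exposure, Keratin 8/18 ELISA; DMSO = negative control/baseline; cytotoxicity by parallel SRB stain (0.1% SRB after 10% TCA fixation, 560 nm).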

[10] = read-out: Plasminogen activator inhibitor-1 (PAI1), SERPINE1 (gene 5054); test: BSK_CASM3C_PAI1: BioMAP Diversity Plus: CASM3C Assay for Plasminogen activator inhibitor-1 (PAI1) Biomarker Activity (AID 2284284); conditions: primary human coronary artery smooth muscle cells;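 also: PAI-1 protein level measured by ELISA 24 h after dosing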
[11] = read-out: Intercellular Adhesion Molecule 1 (ICAM1), ICAM1 (gene 3383); test: BSK_hDFCGF_ICAM1: BioMAP Diversity Plus: hDFCGF Assay for Intercellular Adhesion Molecule 1 (ICAM1) Biomarker Activity (AID 2284287); conditions: primary human foreskin fibroblasts
Summary of the method: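 Primary human foreskin fibroblasts (hDFCGF system) dosed with chemical; ICAM-1 quantified by ELISA at 24 h relative to DMSO. Parallel SRB total-protein staining to assess overt cytotoxicity.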

[12] = read-out: TIMP metallopeptidase inhibitor 2 (TIMP2), TIMP2 (gene 7077); test: BSK_hDFCGF_TIMP2: BioMAP Diversity Plus: hDFCGF Assay for TIMP metallopeptidase inhibitor 2 (TIMP2) Biomarker Activity (AID 2284289); conditions: primary human foreskin fibroblasts
Summary of the method: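 Primary human foreskin fibroblasts in the hDFCGF system, dosed for 24 h; TIMP-2 level measured by ELISA, fitted in the positive direction against DMSO; cytotoxicity checked in parallel by sulforhodamine B total protein staining.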

[13] = read-out: Thrombomodulin, THBD (gene 7056); test: BSK_LPS_Thrombomodulin: BioMAP Diversity Plus: LPS Assay for Thrombomodulin Biomarker Activity (AID 2284296); conditions: primary human HUVEC with PBMC
Summary of the method: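 Human umbilical vein endothelial cells co-cultured with PBMC and stimulated with LPS; cell-surface thrombomodulin measured by ELISA 24 hours after compound. Gain or loss versus DMSO; cytotoxicity checked by SRB staining in parallel cultures.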

[14] = biological target: Peroxisome proliferator-activated receptor gamma (Homo sapiens) (UniProt P37231); test: ATG_PPARg_TRANS: Attagene TRANS-FACTORIAL HepG2 Assay for human Peroxisome Proliferator-activated Receptor-gamma (PPARg) (AID 2283007; active = hit-call score of the fitted dose curve at least 0.9, where 1 is the maximum)
Summary of the method: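 Gain-of-signal endpoint relative to DMSO, derived from reporter mRNA levels quantified by RT-PCR and capillary electrophoresis. Cells were HepG2 transiently expressing a chimeric NR-Gal4 construct with GAL4-UAS reporters, exposed to chemicals for 24 h.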

[15] = biological target: Nuclear receptor subfamily 1 group I member 3 (Homo sapiens) (UniProt Q14994); test: ATG_CAR_TRANS: Attagene TRANS-FACTORIAL HepG2 Assay for human Constitutive Androstane Receptor (CAR) (AID 2282969; active = hit-call score of the fitted dose curve at least 0.9, where 1 is the maximum;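 also: activators raise reporter mRNA above DMSO so AC50 marks induction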); conditions: HepG2 Attagene TRANS-FACTORIAL CAR reporter
Summary of the method: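 Readout is reporter mRNA induction, quantified by fluorescent primer extension and capillary electrophoresis after RT-PCR. Cells were HepG2 transiently carrying chimeric NR-Gal4 constructs with GAL4-UAS reporters, treated for 24 h; activity scored upward from DMSO.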

[16] = biological target: Estrogen receptor beta (Homo sapiens) (UniProt Q92731); test: OT_ER_ERbERb_0480: Odyssey Thera (OT) 8-hour HEK293T Protein-Complementation Assay for Estrogen Receptor-beta/-beta Homodimer (AID 2283357; active = hit-call score of the fitted dose curve at least 0.9, where 1 is the maximum;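 also: active means signal gain over DMSO baseline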)
Summary of the method: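 Cells (HEK293T, stable ER-beta LBD PCA pair) are treated 8 hours, fixed and Draq5-stained; signal is fluorescence intensity increase relative to vehicle, fitted in the gain direction.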

[17] = biological target: Bile acid receptor (Homo sapiens) (UniProt Q96RI1); test: OT_FXR_FXRSRC1_1440: Odyssey Thera (OT) 24-hour HEK293T Protein-Complementation Assay for Farnesoid X receptor/SRC-1 Co-activator (AID 2283384; active = hit-call score of the fitted dose curve at least 0.9, where 1 is the maximum)
Summary of the method: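 Cell-based binding reporter: interaction of FXR with SRC-1 brings reporter fragments together, giving a fluorescence signal read 24 h after dosing of HEK293T cells.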

[18] = biological target: human RAR-related Orphan Receptor beta (RORb), RORB (gene 6096) (UniProt Q92753); test: ATG_RORb_TRANS: Attagene TRANS-FACTORIAL HepG2 Assay for human RAR-related Orphan Receptor beta (RORb) (AID 2283010; active = hit-call score of the fitted dose curve at least 0.9, where 1 is the maximum)
Summary of the method: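 In this TRANS-format test, human HepG2 cells express chimeric NR-Gal4 fusion proteins driving GAL4-UAS reporters. After 24 h dosing, reporter transcripts are measured by fluorescent RT-PCR/capillary electrophoresis, with DMSO as negative control.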

[19] = ACEA_ER_AUC_viability: ACEA Biosciences xCELLigence Real-Time Cell Analysis on Estrogen Receptor Agonism for Viability (AID 2283782; active = hit-call score of the fitted dose curve at least 0.9, where 1 is the maximum;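 also: continuous compound exposure with impedance area under curve over 80 h; hit means loss of impedance signal meaning reduced cell growth or viability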)
Summary of the method: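 T-47D; phenol red-free RPMI1640 + 10% CS-FBS; 8 conc., 1:4 serial, max 100 uM final, ≤0.5% DMSO; n = 2; continuous exposure; impedance monitored to 80 h post-dose; AUC vs DMSO.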

Measured: AC50

Sequence of Bile acid receptor (Homo sapiens) (Q96RI1 whole entry, looked up, the tested form may be a part): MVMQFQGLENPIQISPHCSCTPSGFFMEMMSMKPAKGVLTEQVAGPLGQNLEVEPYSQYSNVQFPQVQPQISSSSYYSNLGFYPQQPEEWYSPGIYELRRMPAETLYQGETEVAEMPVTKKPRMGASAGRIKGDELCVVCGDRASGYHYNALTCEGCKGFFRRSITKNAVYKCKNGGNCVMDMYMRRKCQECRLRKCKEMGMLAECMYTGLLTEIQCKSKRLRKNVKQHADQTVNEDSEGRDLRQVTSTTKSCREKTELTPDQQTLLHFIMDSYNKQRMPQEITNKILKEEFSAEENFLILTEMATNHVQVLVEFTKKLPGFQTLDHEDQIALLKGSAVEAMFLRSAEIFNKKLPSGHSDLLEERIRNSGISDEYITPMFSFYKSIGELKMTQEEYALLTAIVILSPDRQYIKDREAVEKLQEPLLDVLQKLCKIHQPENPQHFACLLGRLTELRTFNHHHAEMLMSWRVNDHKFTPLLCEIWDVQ
Sequence of human RAR-related Orphan Receptor beta (RORb), RORB (gene 6096) (Q92753 whole entry, looked up, the tested form may be a part): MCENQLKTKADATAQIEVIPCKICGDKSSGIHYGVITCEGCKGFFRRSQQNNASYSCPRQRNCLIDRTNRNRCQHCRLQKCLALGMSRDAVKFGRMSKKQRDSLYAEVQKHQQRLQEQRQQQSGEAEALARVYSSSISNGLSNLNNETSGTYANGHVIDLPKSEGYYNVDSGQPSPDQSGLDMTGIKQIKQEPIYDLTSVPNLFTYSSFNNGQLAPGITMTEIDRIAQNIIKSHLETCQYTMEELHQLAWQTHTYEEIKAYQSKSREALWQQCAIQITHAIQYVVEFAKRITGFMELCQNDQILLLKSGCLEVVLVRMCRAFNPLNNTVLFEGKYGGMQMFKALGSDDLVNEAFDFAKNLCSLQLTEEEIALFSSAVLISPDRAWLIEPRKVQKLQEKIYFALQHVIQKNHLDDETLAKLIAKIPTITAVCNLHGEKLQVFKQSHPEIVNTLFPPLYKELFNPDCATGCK
Sequence of Nuclear receptor subfamily 1 group I member 3 (Homo sapiens) (Q14994 whole entry, looked up, the tested form may be a part): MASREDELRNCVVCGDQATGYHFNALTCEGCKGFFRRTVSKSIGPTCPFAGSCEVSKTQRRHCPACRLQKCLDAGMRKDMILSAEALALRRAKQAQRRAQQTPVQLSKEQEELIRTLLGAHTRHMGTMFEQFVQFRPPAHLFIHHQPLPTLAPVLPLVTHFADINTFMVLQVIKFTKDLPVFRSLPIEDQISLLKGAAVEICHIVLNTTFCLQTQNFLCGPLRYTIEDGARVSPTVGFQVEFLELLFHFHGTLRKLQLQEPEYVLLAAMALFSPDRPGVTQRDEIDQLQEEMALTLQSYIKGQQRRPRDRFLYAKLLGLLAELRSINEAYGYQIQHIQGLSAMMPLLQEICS
Sequence of Estrogen receptor beta (Homo sapiens) (Q92731 whole entry, looked up, the tested form may be a part): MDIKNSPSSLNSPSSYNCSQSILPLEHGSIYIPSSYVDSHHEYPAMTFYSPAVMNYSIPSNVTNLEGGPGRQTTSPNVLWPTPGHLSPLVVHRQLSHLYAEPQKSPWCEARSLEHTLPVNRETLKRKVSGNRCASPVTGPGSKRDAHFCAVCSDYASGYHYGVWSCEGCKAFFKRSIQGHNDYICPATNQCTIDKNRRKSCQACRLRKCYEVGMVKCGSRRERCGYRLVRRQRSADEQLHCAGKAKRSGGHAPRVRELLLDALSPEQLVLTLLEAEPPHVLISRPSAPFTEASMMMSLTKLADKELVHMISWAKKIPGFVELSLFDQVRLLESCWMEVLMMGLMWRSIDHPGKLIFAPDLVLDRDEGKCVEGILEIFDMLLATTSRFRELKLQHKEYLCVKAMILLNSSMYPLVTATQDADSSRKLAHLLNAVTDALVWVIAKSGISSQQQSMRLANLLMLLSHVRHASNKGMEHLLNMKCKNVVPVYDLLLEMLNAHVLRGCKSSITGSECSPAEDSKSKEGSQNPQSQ
Sequence of Peroxisome proliferator-activated receptor gamma (Homo sapiens) (P37231 whole entry, looked up, the tested form may be a part): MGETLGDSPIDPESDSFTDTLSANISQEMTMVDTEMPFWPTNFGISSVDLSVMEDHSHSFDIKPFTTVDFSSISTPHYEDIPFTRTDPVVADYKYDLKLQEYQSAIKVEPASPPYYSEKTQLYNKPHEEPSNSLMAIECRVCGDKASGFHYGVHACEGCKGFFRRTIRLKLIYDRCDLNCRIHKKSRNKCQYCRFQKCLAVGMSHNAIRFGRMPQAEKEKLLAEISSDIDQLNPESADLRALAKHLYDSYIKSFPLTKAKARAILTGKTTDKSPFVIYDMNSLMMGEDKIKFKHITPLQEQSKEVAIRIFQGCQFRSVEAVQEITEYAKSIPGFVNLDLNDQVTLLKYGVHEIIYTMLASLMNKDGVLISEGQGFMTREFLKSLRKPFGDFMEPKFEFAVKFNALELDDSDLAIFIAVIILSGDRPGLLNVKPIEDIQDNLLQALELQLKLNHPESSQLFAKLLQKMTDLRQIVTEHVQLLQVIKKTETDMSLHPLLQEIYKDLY

C1CN(CCOCCN2CCOCC2)CCO1
not listed: [14] | [15] | [16] | [17] | [18] | [19]
inactive: all other assays above

Oc1ccc(Cl)cc1C1CCCC1
active: [14] 33.4 µM

CC(C)C1OCCN1CCOC(=O)NCCCCCCNC(=O)OCCN1CCOC1C(C)C (stereo unspecified)
not listed: [14] | [15] | [16] | [17] | [18] | [19]
inactive: all other assays above

O=C(CC(C(=O)OC1CCCCC1)S(=O)(=O)O)OC1CCCCC1 (stereo unspecified)
inactive: [15] | [16] | [17]
active: [14] 47.7 µM

c1ccc2c(c1)Oc1ccccc1S2
inactive: [15]

CC(C)CC(=O)CC(C)CC(C)C (stereo unspecified)
inactive: [15] | [14] | [18] | [19]

O=C(Oc1ccccc1)c1ccccc1
inactive: [14] | [18] | [16] | [17] | [19]

CC(C)(C)C(=O)C(=O)O
inactive: [19]

c1ccc(CNc2ncnc3nc[nH]c23)cc1
inactive: [16] | [17] | [19]

CCCCCCCCCCCCCCCCCC[N+](C)(C)C
active: [14] 32.7 µM
inactive: [15]

COc1cc(CNC(=O)CCCC/C=C/C(C)C)ccc1O
inactive: [1] | [2] | [3] | [5] | [6] | [7] | [8] | [9] | KRT18 (gene 3875) | [10] | [11] | [12] | [13]
active: [4] 8.32 µM and 8.05 µM | [12] 27.7 µM

NC(N)=Nc1nc(CSCCC(N)=NS(N)(=O)=O)cs1
inactive: [1] | [2]

CCO[Si](CCCN)(OCC)OCC
inactive: [18] | [17] | [19]

CCC[Si](OC(C)=O)(OC(C)=O)OC(C)=O
active: [1] 0.072 µM
not listed: [14] | [15] | [16] | [17] | [18] | [19]
inactive: all other assays above

COc1ccc(COC=O)cc1
inactive: [19]

CNCCC(Oc1ccc(C(F)(F)F)cc1)c1ccccc1 (stereo unspecified)
inactive: [1] | [2]
